PubChem BioAssay AID463173 (ICCB-Longwood Screening Facility, Harvard Medical School, 2010)
About 4,300 (8.3%) of roughly 52,000 compounds were called active. No stated cut-off is given here; in the data, active means survival mostly below about 52% (no sharp cut-off); inactive means mostly above about 56%. Only a selection was taken, and actives are over-represented in it overall.

tested on: DeltatarO mutant; assay: growth inhibition of S. aureus wild type versus tarO mutant, primary screen, teichoic acid synthesis inhibitors, RN4220, OD600 (AID 463173); details: OD600, 18 h, active compounds read low, screened at 18.75 µg/mL (by protocol)

| Compound | survival |
| --- | --- |
| Cc1ccc(OCC(=O)Nc2cccc3ccc(C)nc23)c(C)c1 | 62% (inactive) |
| Cc1ccc(Cc2c(C)nc3c(-c4ccccc4)c(C)[nH]n3c2=O)cc1 | 0% (active) |
| Cc1ccc(CNC(=O)c2cc3c(s2)-c2ccccc2SC3)cc1 | 94% (inactive) |
| OC1(C#Cc2ccccc2)CCCCC1 | 104% (inactive) |
| COc1ccc(CCn2c3c(c(=O)[nH]c2=O)C(NC(=O)c2ccccc2F)(C(F)(F)F)C(=O)N3)cc1OC (centres undefined) | 60% (inactive) |
| Cc1nnc(SCc2ccccc2)n1N | 61% (active) |
| O=S(=O)(Nc1ccc(-c2ccc(N3CCCC3)nn2)cc1)c1ccc(OC(F)(F)F)cc1 | -4% (active) |
| CCCS(=O)(=O)NCCc1sc2nc(-c3ccc(F)cc3)nn2c1C | 76% (inactive) |
| COc1cc(C2CC(=O)c3cnc(N4CCN(CCO)CC4)nc3C2)cc(OC)c1OC (centres undefined) | 92% (inactive) |
| CCNC(=O)c1c(NC(=O)COc2ccc(F)cc2)sc2c1CCCC2 | 59% (inactive) |
| Cc1nn(-c2ccccc2)c(OC(=O)C(C)C)c1Sc1ccccc1 | 48% (inactive) |
| Cc1cccc(OCC(=O)N(Cc2cccs2)c2ccc(Cl)cc2)c1C | 61% (inactive) |
| CCc1ccc(CNC(=O)c2nn(-c3ccc(OC)c(Cl)c3)c(=O)c3c2c2ccccc2n3C)cc1 | 104% (inactive) |
| CCOC(=O)c1c(C)oc2c1c(O)c(N=O)c1ccccc12 | 18% (active) |
| COc1ccc(OC)c2sc(N3CCN(C(=O)C4CC4)CC3)nc12 | -5% (active) |
| Cc1cc2ccccc2n1-c1ccc(C(=O)N2CCC(C(=O)NCc3ccc(Cl)cc3)CC2)s1 | 67% (inactive) |
| CCC(C(=O)N1CCN(c2ccccn2)CC1)c1ccccc1 (centres undefined) | 75% (inactive) |
| Cc1cc(C)cc(NC(=O)c2cc(CN3CCCC3)on2)c1 | 88% (inactive) |
| COCCn1c(C)cc(O)c(C(c2ccc(F)cc2)N2CCN(c3ccccc3)CC2)c1=O (centres undefined) | 47% (active) |
| O=C(Cn1cnc2c(nc3n2CCCCC3)c1=O)Nc1cccc(C(F)(F)F)c1 | 83% (inactive) |
| Cc1ccc(C)c(NC(=O)CSc2nnc(C)n3c2cc2occc23)c1 | 66% (inactive) |
| COc1ccc(S(=O)(=O)Nc2ccc3c(c2)N(C(C)=O)CCC3)cc1F | 85% (inactive) |
| CCc1ccc(NC(=O)c2oc3c(c2C)-c2[nH]ncc2CC3)cc1 | 48% (inactive) |
| CSc1nc2c(c(=O)[nH]1)C(c1cccc(F)c1F)CC(=O)N2 (centres undefined) | 111% (inactive) |
| O=C(Cn1c(-c2cccs2)cc2cc(F)ccc21)N1CCN(c2ccccc2)CC1 | 71% (inactive) |

| Compound | survival |
| --- | --- |
| Cc1ccccc1-c1noc(-c2cc3ccccc3oc2=O)n1 | 85% (inactive) |
| CCCCOc1ccc(C2C(=O)N(C3CCCCC3)CC(=O)N2CCCC)cc1 (centres undefined) | 89% (inactive) |
| COc1ccc(C(C(=O)NC2CCCC2)N(Cc2ccc(C)cc2)C(=O)c2ccn[nH]2)cc1OC (centres undefined) | 104% (inactive) |
| O=C(c1cnc(N2CCOCC2)c2ccccc12)N1CCN(c2ccccc2F)CC1 | 71% (inactive) |
| Cc1cc(C)cc(N2CCn3c2nc2c3c(=O)n(CCCc3ccccc3)c(=O)n2C)c1 | 67% (inactive) |
| Cc1ccc(CN2CCC(CNC(=O)Nc3cccc(C)c3C)C2)cc1 (centres undefined) | 112% (inactive) |
| COc1cc(CNc2ccc3c(c2)ncn3C(C)C)cc(OC)c1OC | 64% (inactive) |
| Cc1cc(C)c(NC(=O)C(C)n2c(=O)cc(C)c3c(C)nn(-c4ccccc4)c32)c(C)c1 (centres undefined) | 81% (inactive) |
| CN(C)c1ccc(/C=N/c2nc3ccccc3o2)cc1 | 85% (inactive) |
| O=C(Nc1cccc(F)c1)[C@@H](c1ccccc1)N1Cc2ccccc2C1=O | 46% (active) |
| CNC(=O)c1cc(-c2ccc(OC)cc2)nc2ccccc12 | 77% (inactive) |
| CCc1ccc(C2c3c(-c4cc(C)ccc4O)n[nH]c3C(=O)N2Cc2cccnc2)cc1 (centres undefined) | 61% (inactive) |
| COc1ccc(NC(=O)CN(c2cccc(C)c2C)S(=O)(=O)c2ccccc2)cc1OC | 61% (inactive) |
| COc1ccc(OCC(=O)Nc2ccc(-c3nc4cc(Cl)ccc4o3)cc2)cc1 | 134% (inactive) |
| CCCCCNC(=O)c1cc2c(=O)n3ccccc3nc2n1C | 54% (inactive) |
| N#Cc1ccccc1NC(=O)C(=O)NCC(c1cccnc1)N1CCc2ccccc21 (centres undefined) | 53% (inactive) |
| CCC(=O)Nc1ccc2nc3c(=O)n(C)c(=O)n(C)c3nc2c1 | 66% (inactive) |
| Cc1cc(OCC(=O)Nc2ccc(C(=O)OC3CCCCC3)cc2)cc(C)c1Cl | 50% (inactive) |
| COc1cc(OC)c(NC(=O)CC(c2cccs2)N2Cc3ccccc3C2=O)cc1Cl (centres undefined) | 92% (inactive) |
| CCc1cc2c(cc3c(=O)n(CC(=O)N4CCCCC4)nc(CC)n32)s1 | 77% (inactive) |
| Cc1ccc(-n2ncc3c(NCc4ccccc4)ncnc32)cc1Cl | -4% (active) |
| COc1ccc(-c2cc(C(=O)N3CCCCC3C)no2)cc1OC (centres undefined) | 58% (active) |
| Cc1ccc(-n2c(=O)c3c(c4cc(C)ccc4n3C)n(CC(=O)N3CCCC3)c2=O)cc1 | 71% (inactive) |
| COc1ccc(NC(=O)CN2C(=O)CCn3nc(-c4cccn4C)cc32)cc1 | 81% (inactive) |
| Cc1cccn2c(=O)c(C(=O)NCCc3ccc(Cl)cc3)cnc12 | 83% (inactive) |

| Compound | survival |
| --- | --- |
| Cc1ccc(C(=O)N2CCCn3c2nc2ccccc23)cc1 | 70% (inactive) |
| COC(=O)c1ccc2c(=O)n(CCCCCC(=O)NCCc3ccc(Cl)cc3)c(=O)[nH]c2c1 | 52% (active) |
| Cc1ccc(NC(=O)CN2CCSc3ccc(S(=O)(=O)N4CCCC4)cc32)cc1 | 77% (inactive) |
| O=C(NCCSc1c[nH]c2ccccc12)c1ccccc1Cl | 57% (inactive) |
| COc1ccc(Cc2nnc(SCC(=O)N3CCCC3)o2)cc1 | 83% (inactive) |
| Cc1c(Cl)cccc1NC(=O)CCn1nc(C)c2c(C)n(-c3ccccc3)nc2c1=O | 92% (inactive) |
| CC1CCc2c(sc(NC(=O)c3ccc(Cl)cc3Cl)c2C#N)C1 (centres undefined) | 71% (inactive) |
| COc1ccc(S(=O)(=O)NCCc2cn3ccsc3n2)cc1OC | -1% (active) |
| Cc1ccc(CNCc2ccc3c(c2)n(C)c(=O)n3C)cc1 | 92% (inactive) |
| CCn1cc(C(=O)Nc2ccc(C(C)C)cc2)c2cc(OC)c(OC)cc2c1=O | 63% (inactive) |
| CCOc1ccc(NC(=O)CC2Nc3cccc4cccc(c34)NC2=O)cc1 (centres undefined) | 37% (active) |
| Cc1cccc(CCNC(=O)c2sc3nc4n(c(=O)c3c2C)CCCC4)c1 | 85% (inactive) |
| CCc1nnc(NC(=O)C(=O)c2cc(C)n(-c3ccccc3)c2C)s1 | 77% (inactive) |
| O=C(Nc1ccc(N2CCN(C(=O)c3ccco3)CC2)cc1)c1ccccc1 | 93% (inactive) |
| CC(C)c1ccc(NC(=O)CCS(=O)(=O)c2ccc(Br)s2)cc1 | 114% (inactive) |
| Cc1ccc(S(=O)(=O)Cc2nc(-c3ccc(C(=O)NCCCOC(C)C)cc3)oc2C)cc1 | 72% (inactive) |
| Cc1ccc(-c2cc(C(=O)N3CCN(S(=O)(=O)c4ccc(Br)s4)CC3)[nH]n2)cc1C | 83% (inactive) |
| NC(=O)CCn1c2ccccc2c2ccccc21 | 78% (inactive) |
| CC(C)NC(=O)c1nc2ccccc2s1 | 88% (inactive) |
| O=C(CSc1cn(CC(=O)N2CCCC2)c2ccccc12)Nc1cc(C(F)(F)F)ccc1Cl | 52% (inactive) |
| CCOC(=O)c1cc(-c2ccccc2)n(CCC(=O)Nc2cc(C)cc(C)c2)c1C | 99% (inactive) |
| Cc1ccc(Cl)cc1NC(=O)CN1C(=O)C(C)(C)c2cc(S(=O)(=O)N3CCCCC3)ccc21 | 6% (active) |
| Cc1oc(-c2cccc(Cl)c2)nc1CN1CCC(C(=O)NCc2ccc(F)cc2)CC1 | 124% (inactive) |
| CCOc1ccc(-n2c(-c3ccc(Br)cc3)cc3c2CC(C)(C)CC3=O)cc1 | 17% (active) |
| CCOc1cc(C2c3c(oc4cc(C)cc(C)c4c3=O)C(=O)N2CCO)ccc1O (centres undefined) | 68% (inactive) |

| Compound | survival |
| --- | --- |
| COc1ccc(N2C(=O)C(CC(=O)Nc3ccccc3)N(CCC3=CCCCC3)C2=O)cc1 (centres undefined) | 72% (inactive) |
| O=C(Nc1ccc2oc(-c3ccc(O)c(Br)c3)nc2c1)c1cc2ccccc2o1 | 49% (inactive) |
| COc1ccc(CCNC(=O)c2ccc(Cn3c(SCc4ccccc4)nc4cccnc43)cc2)cc1 | 92% (inactive) |
| O=C(NCCn1cc(SCc2ccc(C(F)(F)F)cc2)c2ccccc21)c1cccs1 | 95% (inactive) |
| Cc1cccc(C)c1-n1ncc(C(=O)N2CCN(c3ccccn3)CC2)c1C1CCN(C(=O)OC(C)(C)C)CC1 | 81% (inactive) |
| COc1cccc(C2c3c(-c4ccccc4O)n[nH]c3C(=O)N2CCc2ccc(OC)c(OC)c2)c1 (centres undefined) | 8% (active) |
| O=C(CSc1n[nH]c(-c2ccc(F)cc2)n1)N1CCN(c2ccc(F)cc2)CC1 | -5% (active) |
| COc1ccc(NC(=O)c2cnn(-c3ccc(C)cc3)c2-n2cccc2)cc1Cl | 69% (inactive) |
| Cc1ccc(NC(=O)CCn2cnc3onc(-c4ccc(F)cc4)c3c2=O)c(Br)c1 | 102% (inactive) |
| CC(C)(C)n1cnc2cc(N=Cc3ccccc3O)ccc21 | 81% (inactive) |
| Cc1nc(C)c(CCNS(=O)(=O)c2ccc(C)c(C)c2)s1 | 97% (inactive) |
| COc1cc(NC(=O)N2CCN(c3cc(-c4noc(C)n4)ccc3C)CC2)cc(OC)c1OC | 55% (inactive) |
| N#Cc1c(N)nc(SCc2ccccc2)c(C#N)c1-c1cccs1 | 49% (inactive) |
| CCc1ccc(CNC(=O)Cn2c(-c3cccs3)cc3cc(F)ccc32)cc1 | 119% (inactive) |
| CCCN1C(=O)C2(c3ccccc31)c1c(oc3ccc(C)cc3c1=O)C(=O)N2CCOC (centres undefined) | 60% (inactive) |
| CCCN1C(=O)C2(c3ccccc31)c1c(oc3cc(C)c(C)cc3c1=O)C(=O)N2CCCOC (centres undefined) | 55% (active) |
| Cc1ccc(S(N)(=O)=O)cc1NC(=O)c1c(-c2c(Cl)cccc2Cl)noc1C | 55% (active) |
| CC1CCN(c2nc3ccc(C(=O)N4CCN(c5ccccc5)CC4)cc3s2)CC1 | 72% (inactive) |
| COc1cccc(C(C(=O)NCc2ccccc2)N(C(=O)Cn2nnc3ccccc32)c2cccc(C(C)=O)c2)c1 (centres undefined) | 44% (active) |
| CCC(Cn1nnc2ccccc2c1=O)NC(=O)Nc1cc(C)cc(C)c1 (centres undefined) | 41% (active) |
| CCCNS(=O)(=O)c1ccc(CCC(=O)NCC2CCCO2)cc1 (centres undefined) | 89% (inactive) |
| CCCCOc1ccc(C(=O)Nc2cccc(-c3nc4cccnc4s3)c2)cc1 | 92% (inactive) |
| COc1cccc(NC(=O)c2oc3ccccc3c2C)c1 | 106% (inactive) |
| Cn1nnc(C(O)CNCc2ccc(F)cc2)n1 (centres undefined) | 105% (inactive) |
